# Where “and” joins values, the source holds several entries; their conditions need not be identical. Equal entries are not always repeated. Compounds without any hit were thinned out: in the full panel of roughly 83,000, 20% have a hit.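 Testing used 96-well plates and a 48-hour single-concentration exposure. Example: -40 means 40% of the starting cells died.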 Calls of active or inactive are those of the source.
# Test system: OVCAR-5 ovarian
# Experiment: NCI-60 one-dose screen, 48 h (100 = growth as untreated, 0 = no growth, -100 = all killed)
# Conditions: 10 µM
# Procedure: Growth inhibition of the OVCAR-5 human tumor cell line is measured as a screen for anti-cancer activity. Cells are grown in 96 well plates and exposed to the test compound for 48 hours. Compounds are tested at a single concentration, which is 10^-5 M for most compounds. The reported endpoint is percent growth (GI% or GIPRCNT), where numbers from 0 - 100% represent growth inhibition, and numbers from -100% - 0 represent cell death. For example, a value of 40 represents 60% growth inhibition. A value of 0 means no net growth occurred over the course of the experiment. A value of -40 indicates 40% of cells at the beginning of the experiment died by the end of the experiment. A value of -100 means all cells are dead at the end of the experiment.
# NCI-60 Human Tumor Cell Lines Screen was performed using the standard one-dose NCI protocol, which is described in more detail at https://dtp.cancer.gov/discovery_development/nci-60/default.htm.
# Compounds with GIPRCNT values below 10 were considered active. Activity score was based on GIPRCNT using the following formula: […]
# Score is 0 for GIPRCNT values of 100 or above, 50 for GIPRCNT values of 0, and 100 for GIPRCNT values of -100.
row,Compound,growth
1,CN(C)C(=O)c1ccc(SC(=S)NCc2ccccc2)cc1,113% (inactive)

# Same assay, conditions: 10 µM unless noted
row,Compound,growth
1,CC(=O)C(=Cc1ccc(C=C(C(C)=O)C(C)=O)cc1)C(C)=O,27.1% (inactive)
2,Cc1ccc(N=C=C(c2ccccc2)c2ccccc2)cc1,113% (inactive)
3,CCC(=O)Sc1ccccc1C(=O)Nc1ccc(Cl)cc1,110% (inactive)
4,O=C1c2cccnc2-c2nccc3c2c1nc1cc(Br)ccc13,32.3% (inactive) and -53% (active)
5,COc1cc(/C=C(/C)C[N+](=O)[O-])ccc1O,110% (inactive)
6,O=C1NC(=O)/C(=C/C=C/c2ccccc2)S1,92.5% (inactive)
7,Cc1ccc2c(ccc3c[n+]4c5ccccc5ccc4n32)c1,47.6% (inactive)
8,CC(=Nc1ccc(N(C)C)cc1)c1ccccc1,106% (inactive)
9,O=C1c2ccccc2C(=O)N1c1ccccc1,107% (inactive)
10,Oc1c(Cl)c2ccccc2c2ccccc12,129% (inactive)
11,O=C(/C=C/c1cccc(Cl)c1)c1ccccc1,97.9% (inactive) and 95.6% (inactive)
12,S=C(N/N=C/c1ccccn1)Nc1ccccn1,49.2% (inactive)
13,CC(C)c1ccc2nc3ccc(C(=O)NCCN4CCN(c5ccccc5)CC4)cn3c(=O)c2c1,91.1% (inactive)
14,O[C@H]1[C@H]2c3cc4c(cc3CN3CCC(=C[C@@H]1O)[C@H]23)OCO4,34.5% (inactive)
15,CN(C)CCOc1ccc2c(c1)C(=O)/C(=C\c1ncc([N+](=O)[O-])n1C)C2,-21.1% (active)
16,CCC1OC(OC)C=CC1=O (stereo not given),123% (inactive)
17,O=C(O)C1C2CC3C(OC(=O)C31)C2Br (stereo not given),103% (inactive) and 100% (inactive)
18,CCOC(=O)/C=C/c1ccc([N+](=O)[O-])o1,75% (inactive)
19,OC(CNc1ccnc2cc(Cl)ccc12)CNc1ccnc2cc(Cl)ccc12,79.5% (inactive)

row,Compound,growth
1,c1ccc2c(c1)Nc1cc3ccccc3cc1N2,69.7% (inactive)
2,O=C(/C=C\c1cc(Br)ccc1O)/C=C/c1cc(Br)ccc1O,-22.2% (active)
3,CCOC(=O)c1c(C)[nH]c(CO)c1C,104% (inactive)
4,N#Cc1ccc([N+](=O)[O-])o1,107% (inactive)
5,Cc1cc2nc(CS)[nH]c2cc1C,96.8% (inactive)
6,Cc1ccc(C(=Nc2ccccc2)N=P(c2ccccc2)(c2ccccc2)c2ccccc2)cc1,-5.4% (active)
7,NC(=S)N/N=C\c1nccc2c(C(F)(F)C(F)(F)C(F)(F)F)cccc12,42.3% (inactive)
8,Nc1nc(N)c2nc(CNc3ccc(C(=O)NC(CCC(=O)O)C(=O)O)cc3)cnc2n1 (stereo not given),31.9% (inactive)
9,O=C(O)c1ccc2c3c(ncnc13)-c1ccccc1C2=O,116% (inactive)
10,Nc1nc(N)c2c(ccc3c2ccn3Cc2cccc([N+](=O)[O-])c2)n1,-96.9% (active)
11,C=C(Cl)C(=NC(C)(C)C)Nc1ccccc1C,114% (inactive)
12,Cc1ccc(NS(=O)(=O)c2ccc(C)cc2)cc1,111% (inactive) and 105% (inactive)
13,CN(C)c1ccc(/C=N/N=C(\C#N)[S][Sn]([Cl])([c]2ccccc2)[c]2ccccc2)cc1,13.1% (inactive)
14,N#CSCc1ccc(Cl)c(CSC#N)c1,68.7% (inactive)
15,N#CC1C(=O)SC2c3ccccc3C(=O)c3ccccc3C12 (stereo not given),105% (inactive)
16,Cc1cc(C(C)(CC(C)C)c2ccc(O)c(C)c2)ccc1O,113% (inactive)
17,O=C1C2=C(Nc3cc([N+](=O)[O-])ccc3N2)OC1c1c2ccccc2cc2ccccc12 (stereo not given),75.8% (inactive)
18,Oc1c(Cl)cc(Cl)c2cccnc12,94.9% (inactive)
19,O=C(/C=C/C=C/c1ccccc1)c1ccco1,108% (inactive)

# Same assay, conditions: 100 µM
row,Compound,growth
1,CN(C)C(=O)c1ccc(SC(=S)NCc2ccccc2)cc1,20.1% (inactive)

# — PubChem BioAssay (NCI)
